# Reference: the supplement of paper PMC8728848
# The full list was thinned out, with the strongest signals kept by preference.
# What was measured:
# Experiment in all cases: glycan array binding signal (z-score within array); higher = stronger binding
# Settings in all cases: glycan notation: IUPAC condensed, linker removed
# [1] = biological target: Fuc(a1-2)Gal(b1-3)GalNAc(a1-3)[Fuc(a1-2)]Gal(b1-4)GlcNAc
# Procedure, shortened: (§1)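 The binding signal is a Z-score computed within each array and averaged over linkers. Arrays of the same protein sequence at different concentrations or buffers were also averaged together. Data originate from 3228 arrays in the Consortium for Functional Glycomics database, kept only where the protein sequence was available.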
# [2] = biological target: Fuc(a1-2)Gal(b1-3)GalNAc(b1-3)Gal(a1-4)Gal(b1-4)Glc
# Procedure, shortened: as §1
# [3] = biological target: Fuc(a1-2)Gal(b1-3)GalNAc(b1-4)[Neu5Ac(a2-3)]Gal(b1-4)Glc
# Procedure, shortened: as §1
# [4] = biological target: Fuc(a1-2)Gal(b1-3)GlcNAc(b1-3)[Fuc(a1-2)Gal(b1-3)GlcNAc(b1-6)]GalNAc
# Procedure, shortened: as §1
# Fuc(a1-2)Gal(b1-4)Glc6S = biological target: Fuc(a1-2)Gal(b1-4)Glc6S
# Procedure, shortened: as §1
# Fuc(a1-2)Gal6S(b1-4)Glc = biological target: Fuc(a1-2)Gal6S(b1-4)Glc
# Procedure, shortened: as §1
# [5] = biological target: Fuc(a1-2)[Gal(a1-3)]Gal(b1-3)GalNAc
# Procedure, shortened: as §1
# [6] = biological target: Fuc(a1-2)[Gal(a1-3)]Gal(b1-4)GlcNAc(b1-3)[Fuc(a1-2)[Gal(a1-3)]Gal(b1-4)GlcNAc(b1-6)]GalNAc
# Procedure, shortened: as §1
# [7] = biological target: Fuc(a1-2)[Gal(a1-4)]Gal(b1-4)GlcNAc
# Procedure, shortened: as §1
# [8] = biological target: Fuc(a1-2)[GalNAc(a1-3)]Gal(b1-4)GlcNAc(b1-2)Man(a1-3)[Fuc(a1-2)[GalNAc(a1-3)]Gal(b1-4)GlcNAc(b1-2)Man(a1-6)]Man(b1-4)GlcNAc(b1-4)GlcNAc
# Procedure, shortened: as §1
# [9] = biological target: Fuc(a1-2)[GalNAc(a1-3)]Gal(b1-4)GlcNAc(b1-3)Gal(b1-4)GlcNAc(b1-3)Gal(b1-4)GlcNAc
# Procedure, shortened: as §1
# [10] = biological target: Gal(a1-3)[Gal(a1-4)]Gal(b1-4)GlcNAc
# Procedure, shortened: as §1
# [11] = biological target: Gal(b1-3)GlcNAc(a1-6)Gal(b1-4)GlcNAc
# Procedure, shortened: as §1
# Gal(b1-3)GlcNAc6S = biological target: Gal(b1-3)GlcNAc6S
# Procedure, shortened: as §1
# [12] = biological target: Gal(b1-3)[Neu5Ac(a2-6)]GlcNAc(b1-4)Gal(b1-4)Glc
# Procedure, shortened: as §1
# [13] = biological target: Gal(b1-3)[Neu5Ac(b2-6)]GalNAc
# Procedure, shortened: as §1
# Gal(b1-4)Glc6S = biological target: Gal(b1-4)Glc6S
# Procedure, shortened: as §1
# [14] = biological target: Gal(b1-4)GlcNAc(b1-2)Man(a1-3)Man(b1-4)GlcNAc(b1-4)GlcNAc
# Procedure, shortened: as §1
# [15] = biological target: Gal(b1-4)GlcNAc(b1-2)[Gal(b1-4)GlcNAc(b1-6)]Man(a1-6)[Gal(b1-4)GlcNAc(b1-2)Man(a1-3)]Man(b1-4)GlcNAc(b1-4)[Fuc(a1-6)]GlcNAc
# Procedure, shortened: as §1
# [16] = biological target: Gal(b1-4)GlcNAc(b1-2)[Gal(b1-4)GlcNAc(b1-6)]Man(a1-6)[GlcNAc(b1-4)][Gal(b1-4)GlcNAc(b1-2)Man(a1-3)]Man(b1-4)GlcNAc(b1-4)GlcNAc
# Procedure, shortened: as §1
# [17] = biological target: Gal(b1-4)GlcNAc(b1-3)Gal(b1-4)GlcNAc(b1-3)[Gal(b1-4)GlcNAc(b1-3)Gal(b1-4)GlcNAc(b1-6)]GalNAc
# Procedure, shortened: as §1
# [18] = biological target: Gal(b1-4)GlcNAc(b1-3)Gal(b1-4)GlcNAc(b1-6)[Gal(b1-3)]GalNAc
# Procedure, shortened: as §1
# [19] = biological target: Gal(b1-4)GlcNAc(b1-3)GalNAc
# Procedure, shortened: as §1
# Gal6S(b1-4)Glc6S = biological target: Gal6S(b1-4)Glc6S
# Procedure, shortened: as §1
# GalNAc(b1-4)GlcNAc = biological target: GalNAc(b1-4)GlcNAc
# Procedure, shortened: as §1
# Glc(b1-4)Glc = biological target: Glc(b1-4)Glc
# Procedure, shortened: as §1
# [20] = biological target: GlcNAc(a1-4)Gal(b1-3)GlcNAc
# Procedure, shortened: as §1
# [21] = biological target: GlcNAc(b1-2)[GlcNAc(b1-6)]Man(a1-6)[GlcNAc(b1-4)][GlcNAc(b1-2)Man(a1-3)]Man(b1-4)GlcNAc(b1-4)GlcNAc
# Procedure, shortened: as §1
# [22] = biological target: GlcNAc(b1-3)Gal(b1-4)GlcNAc(b1-6)[Gal(b1-3)]GalNAc
# Procedure, shortened: as §1
# [23] = biological target: GlcNAc(b1-3)[GlcNAc(b1-6)]Gal(b1-4)GlcNAc
# Procedure, shortened: as §1
# Kdn(a2-3)Gal(b1-3)GalNAc = biological target: Kdn(a2-3)Gal(b1-3)GalNAc
# Procedure, shortened: as §1
# Man(a1-2)Man(a1-3)Man = biological target: Man(a1-2)Man(a1-3)Man
# Procedure, shortened: as §1
# [24] = biological target: Man(a1-2)Man(a1-3)[Man(a1-6)]Man(a1-6)[Man(a1-2)Man(a1-3)]Man(b1-4)GlcNAc(b1-4)GlcNAc
# Procedure, shortened: as §1
# [25] = biological target: Man(a1-3)[Man(a1-6)]Man(a1-6)[Man(a1-3)]Man
# Procedure, shortened: as §1
# [26] = biological target: Neu5Ac(a2-3)Gal(b1-3)GlcNAc
# Procedure, shortened: as §1
# [27] = biological target: Neu5Ac(a2-3)Gal(b1-3)GlcNAc(b1-3)Gal(b1-4)GlcNAc
# Procedure, shortened: as §1
# [28] = biological target: Neu5Ac(a2-3)Gal(b1-3)GlcNAc(b1-6)GalNAc
# Procedure, shortened: as §1
# [29] = biological target: Neu5Ac(a2-3)Gal(b1-4)GlcNAc(b1-2)Man(a1-3)[Neu5Ac(a2-6)Gal(b1-4)GlcNAc(b1-2)Man(a1-6)]Man(b1-4)GlcNAc(b1-4)GlcNAc
# Procedure, shortened: as §1
# [30] = biological target: Neu5Ac(a2-3)Gal(b1-4)GlcNAc(b1-2)[Neu5Ac(a2-3)Gal(b1-4)GlcNAc(b1-6)]Man(a1-6)[Neu5Ac(a2-3)Gal(b1-4)GlcNAc(b1-2)Man(a1-3)]Man(b1-4)GlcNAc(b1-4)GlcNAc
# Procedure, shortened: as §1
# [31] = biological target: Neu5Ac(a2-3)Gal(b1-4)[Fuc(a1-3)]GlcNAc(b1-3)Gal(b1-4)[Fuc(a1-3)]GlcNAc(b1-3)Gal(b1-4)[Fuc(a1-3)]GlcNAc
# Procedure, shortened: as §1
# [32] = biological target: Neu5Ac(a2-3)Gal(b1-4)[Fuc(a1-3)]GlcNAc(b1-3)GalNAc
# Procedure, shortened: as §1
# [33] = biological target: Neu5Ac(a2-3)Gal(b1-4)[Fuc(a1-3)]GlcNAc(b1-6)[Neu5Ac(a2-3)Gal(b1-3)]GalNAc
# Procedure, shortened: as §1
# [34] = biological target: Neu5Ac(a2-3)Gal6S(b1-4)GlcNAc
# Procedure, shortened: as §1
# Neu5Ac(a2-3)GalNAc = biological target: Neu5Ac(a2-3)GalNAc
# Procedure, shortened: as §1
# [35] = biological target: Neu5Ac(a2-3)[GalNAc(b1-4)]Gal(b1-4)Glc
# Procedure, shortened: as §1
# [36] = biological target: Neu5Ac(a2-6)Gal(b1-4)GlcNAc
# Procedure, shortened: as §1
# [37] = biological target: Neu5Ac(a2-6)Gal(b1-4)GlcNAc(b1-2)Man
# Procedure, shortened: as §1
# [38] = biological target: Neu5Ac(a2-6)Gal(b1-4)GlcNAc(b1-2)[Neu5Ac(a2-6)Gal(b1-4)GlcNAc(b1-4)]Man(a1-3)[GlcNAc(b1-4)][Neu5Ac(a2-6)Gal(b1-4)GlcNAc(b1-2)[Neu5Ac(a2-6)Gal(b1-4)GlcNAc(b1-6)]Man(a1-6)]Man(b1-4)GlcNAc(b1-4)GlcNAc
# Procedure, shortened: as §1
# [39] = biological target: Neu5Ac(a2-6)Gal(b1-4)GlcNAc(b1-3)Gal(b1-4)GlcNAc(b1-3)[Neu5Ac(a2-6)Gal(b1-4)GlcNAc(b1-3)Gal(b1-4)GlcNAc(b1-6)]GalNAc
# Procedure, shortened: as §1
# [40] = biological target: Neu5Ac(a2-6)Gal(b1-4)GlcNAc(b1-6)GalNAc
# Procedure, shortened: as §1
# [41] = biological target: Neu5Ac(a2-6)Gal(b1-4)GlcNAc(b1-6)[Gal(b1-3)GlcNAc(b1-3)]Gal(b1-4)Glc
# Procedure, shortened: as §1
# [42] = biological target: Neu5Ac(a2-6)GlcNAc(b1-4)GlcNAc
# Procedure, shortened: as §1
# [43] = biological target: Neu5Ac(a2-8)Neu5Ac(a2-8)Neu5Ac(a2-3)[GalNAc(b1-4)]Gal(b1-4)Glc
# Procedure, shortened: as §1
# [44] = biological target: Neu5Ac(a2-8)Neu5Gc(a2-3)Gal(b1-4)GlcNAc
# Procedure, shortened: as §1
# Neu5Gc(a2-6)GalNAc = biological target: Neu5Gc(a2-6)GalNAc
# Procedure, shortened: as §1
binder,measurement,setting,value
PX14404-bvu-534-26-534 (Bacteroides vulgatus) (protein) EDPRGKLTPENFFSTQDELNMSIYALYQKVNLSQVYTNMQLPQWQGDDITTNPGSNKQPAAEMDKFAAANNNKGVKDAWNMHYAIVKAANLIIQGASKTPTTQDEINIALGQAKFWRAYAYFTLVRLWGPLPMNLDNVNDDYTKPLSPVEEVYGHIVQDLTEAEAVLPTGYSGSPRFLNGVNVYVTRQAAKSTLAAVYMAMAGWPMNKTEYYAKAAEKAKEVIEGVNRGEYEYKLDKDYKDVYAMSNNYNNETVLGINYSPFVDWAQDSELTSCNQFESLGGWGDAWGEIRFWKEFPDGPRKDATYDPKIRLKDGTLVDWWELKEDGTPVVPEHHPMFSIFSVNWDPASKVNTSAPYDYTKPASQNMCNDHRHRIIRYSEVLLWYAEAKARTGQTDELAFKCLNDVRERAGLEPLTGLSADDLAEAAYKEHGWEVAGYWVALVTRRADQFRMNRLKDTFKERAENTAVEVADGILVKESVEYTNRTWSDNLMYLPYPDMDSQKNPNLVR,glycan array binding signal (z-score),[1],-0.799
same,glycan array binding signal (z-score),[2],0.314
same,glycan array binding signal (z-score),[3],-0.348
same,glycan array binding signal (z-score),[4],2.03
same,glycan array binding signal (z-score),Fuc(a1-2)Gal(b1-4)Glc6S,2.24
same,glycan array binding signal (z-score),Fuc(a1-2)Gal6S(b1-4)Glc,2.73
same,glycan array binding signal (z-score),[5],0.15
same,glycan array binding signal (z-score),[6],0.311
same,glycan array binding signal (z-score),[7],0.074
same,glycan array binding signal (z-score),[8],0.042
same,glycan array binding signal (z-score),[9],-0.561
same,glycan array binding signal (z-score),[10],3.57
same,glycan array binding signal (z-score),[11],-0.215
same,glycan array binding signal (z-score),Gal(b1-3)GlcNAc6S,-0.497
same,glycan array binding signal (z-score),[12],0.099
same,glycan array binding signal (z-score),[13],-1.21
same,glycan array binding signal (z-score),Gal(b1-4)Glc6S,0.084
same,glycan array binding signal (z-score),[14],-0.296
same,glycan array binding signal (z-score),[15],-0.583
same,glycan array binding signal (z-score),[16],-0.45
same,glycan array binding signal (z-score),[17],-0.105
same,glycan array binding signal (z-score),[18],4.7
same,glycan array binding signal (z-score),[19],-0.885
same,glycan array binding signal (z-score),Gal6S(b1-4)Glc6S,3.4
same,glycan array binding signal (z-score),GalNAc(b1-4)GlcNAc,-0.29
same,glycan array binding signal (z-score),Glc(b1-4)Glc,-0.903
same,glycan array binding signal (z-score),[20],0.178
same,glycan array binding signal (z-score),[21],-1.21
same,glycan array binding signal (z-score),[22],-0.575
same,glycan array binding signal (z-score),[23],-0.97
same,glycan array binding signal (z-score),Kdn(a2-3)Gal(b1-3)GalNAc,1.92
same,glycan array binding signal (z-score),Man(a1-2)Man(a1-3)Man,1.24
same,glycan array binding signal (z-score),[24],-0.161
same,glycan array binding signal (z-score),[25],2.67
same,glycan array binding signal (z-score),[26],0.177
same,glycan array binding signal (z-score),[27],-0.891
same,glycan array binding signal (z-score),[28],-0.09
same,glycan array binding signal (z-score),[29],0.576
same,glycan array binding signal (z-score),[30],-0.695
same,glycan array binding signal (z-score),[31],0.228
same,glycan array binding signal (z-score),[32],0.921
same,glycan array binding signal (z-score),[33],3.23
same,glycan array binding signal (z-score),[34],0.553
same,glycan array binding signal (z-score),Neu5Ac(a2-3)GalNAc,0.608
same,glycan array binding signal (z-score),[35],-1.43
same,glycan array binding signal (z-score),[36],0.634
same,glycan array binding signal (z-score),[37],-0.24
same,glycan array binding signal (z-score),[38],-0.206
same,glycan array binding signal (z-score),[39],0.075
same,glycan array binding signal (z-score),[40],0.144
same,glycan array binding signal (z-score),[41],-1.1
same,glycan array binding signal (z-score),[42],-0.51
same,glycan array binding signal (z-score),[43],0.28
same,glycan array binding signal (z-score),[44],12.9
same,glycan array binding signal (z-score),Neu5Gc(a2-6)GalNAc,1.92
